PubChem BioAssay (EPA / NIEHS)
Activity calls are given as the source filed them. The calls were made as follows: active = hit-call score of the fitted dose curve at least 0.9, where 1 is the maximum; inactive = score below 0.9.

Legend:
Settings in all cases: mRNA level, 48 h; actives raise or lower the signal
[1] = read-out: Fatty acid synthase (Homo sapiens) (UniProt P49327); test: LTEA_HepaRG_FASN: Life Technologies and Expression Analysis (LTEA) Assay for Fatty Acid Synthase (FASN) using HepaRG (AID 2283448)
In short: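 Differentiated HepaRG cells in serum-free induction medium exposed 48 h in duplicate to eight half-log concentrations, top 100 uM, 0.5% DMSO. FASN mRNA by qRT-PCR normalised to ACTB, GAPDH, POLR2A; bidirectional fit versus DMSO.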

[2] = read-out: Cyclin D2 (CCND2), CCND2 (gene 894); test: LTEA_HepaRG_CCND2: Life Technologies and Expression Analysis (LTEA) Assay for Cyclin D2 (CCND2) using HepaRG (AID 2283449);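 also: CCND2 transcript measured by TaqMan qRT-PCR and normalised to three housekeeping genes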
In short: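 Chemicals in 0.5% DMSO, eight half-log concentrations from 100 uM top, were applied in duplicate for 48 h to human HepaRG cells in serum-free induction medium. CCND2 mRNA by TaqMan qRT-PCR, normalised to ACTB/GAPDH/POLR2A; bidirectional fit versus DMSO.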

[3] = read-out: Cyclin Dependent Kinase Inhibitor 1A (CDKN1A), CDKN1A (gene 1026); test: LTEA_HepaRG_CDKN1A: Life Technologies and Expression Analysis (LTEA) Assay for Cyclin Dependent Kinase Inhibitor 1A (CDKN1A) using HepaRG (AID 2283450)
In short: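 Gain or loss of CDKN1A transcript is scored by bidirectional fitting against 0.5% DMSO vehicle. Human HepaRG cultures receive chemicals for 48 h across an 8-point series peaking at 100 uM; expression comes from qRT-PCR.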

[4] = read-out: Cyclin D1 (CCND1), CCND1 (gene 595); test: LTEA_HepaRG_CCND1: Life Technologies and Expression Analysis (LTEA) Assay for Cyclin D1 (CCND1) using HepaRG (AID 2283451)
In short: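 Expression change is measured by qRT-PCR in HepaRG cells after 48 h treatment across eight concentrations topping at 100 uM, with duplicate wells and DMSO (0.5%) serving as baseline for bidirectional fitting.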

[5] = read-out: catalase (CAT), CAT (gene 847); test: LTEA_HepaRG_CAT: Life Technologies and Expression Analysis (LTEA) Assay for catalase (CAT) using HepaRG (AID 2283452);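 as to AC50: TaqMan qRT-PCR signal normalized to ACTB GAPDH and POLR2A housekeeping genes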
In short: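 HepaRG cells in serum-free induction medium, 0.5% DMSO vehicle, exposed 48 h in duplicate over 8 half-log concentrations from 100 uM. CAT mRNA measured by qRT-PCR, normalized to ACTB, GAPDH, POLR2A; bidirectional fit versus DMSO.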

[6] = read-out: flavin-containing dimethylaniline monooxygenases 3 (FMO3), FMO3 (gene 2328); test: LTEA_HepaRG_FMO3: Life Technologies and Expression Analysis (LTEA) Assay for flavin-containing dimethylaniline monooxygenases 3 (FMO3) using HepaRG (AID 2283453)
In short: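 Differentiated HepaRG cells in serum-free induction medium, exposed 48 h in duplicate to 8 half-log concentrations up to 100 uM in 0.5% DMSO. FMO3 mRNA by qRT-PCR, normalized to ACTB, GAPDH, POLR2A; bidirectional fit vs DMSO.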

[7] = read-out: Cytochrome P450 (CYP1A1), CYP1A1 (gene 1543); test: LTEA_HepaRG_CYP1A1: Life Technologies and Expression Analysis (LTEA) Assay for Cytochrome P450 (CYP1A1) using HepaRG (AID 2283454)
In short: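 Using HepaRG cultures with 0.5% DMSO as vehicle, eight-concentration exposures (max 100 uM) lasted 48 h. Transcript levels were measured by TaqMan qRT-PCR and normalized to ACTB, GAPDH and POLR2A.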

[8] = read-out: CFLAR gene, CFLAR (gene 8837); test: LTEA_HepaRG_CFLAR: Life Technologies and Expression Analysis (LTEA) Assay for CFLAR gene using HepaRG (AID 2283455)
In short: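 Differentiated HepaRG cells in serum-free induction medium were exposed 48 h in duplicate to eight half-log concentrations up to 100 uM in 0.5% DMSO; mRNA measured by TaqMan qRT-PCR, normalized to ACTB, GAPDH, POLR2A; bidirectional fitting versus DMSO.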

[9] = read-out: Forkhead box O1 (FOXO1), FOXO1 (gene 2308); test: LTEA_HepaRG_FOXO1: Life Technologies and Expression Analysis (LTEA) Assay for Forkhead box O1 (FOXO1) using HepaRG (AID 2283456)
In short: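 Differentiated HepaRG cells, in serum-free induction medium with 0.5% DMSO, exposed 48 h in duplicate to 8-point half-log series from 100 uM. FOXO1 mRNA measured by TaqMan qRT-PCR, normalized to ACTB, GAPDH, POLR2A; bidirectional fit versus DMSO.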

[10] = read-out: growth arrest and DNA damage 45 (GADD45A), GADD45A (gene 1647); test: LTEA_HepaRG_GADD45A: Life Technologies and Expression Analysis (LTEA) Assay for growth arrest and DNA damage 45 (GADD45A) using HepaRG (AID 2283458)
In short: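 Differentiated HepaRG cells exposed 48 h in serum-free induction medium to 8 concentrations, top 100 uM in half-log steps, 0.5% DMSO. GADD45A mRNA quantified by qRT-PCR, normalized to ACTB, GAPDH and POLR2A; bidirectional fit versus DMSO.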

[11] = read-out: Forkhead box O3 (FOXO3), FOXO3 (gene 2309); test: LTEA_HepaRG_FOXO3: Life Technologies and Expression Analysis (LTEA) Assay for Forkhead box O3 (FOXO3) using HepaRG (AID 2283459)
In short: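 Differentiated human HepaRG cells, 48 h post-plating, exposed in duplicate for 48 h in serum-free induction medium; 8-point half-log series from 100 uM in 0.5% DMSO. FOXO3 mRNA by TaqMan qRT-PCR, normalized to ACTB/GAPDH/POLR2A; bidirectional fit versus DMSO.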

[12] = read-out: ABC Transporter (ABCB1), ABCB1 (gene 5243); test: LTEA_HepaRG_ABCB1: Life Technologies and Expression Analysis (LTEA) Assay for ABC Transporter (ABCB1) using HepaRG (AID 2283460)
In short: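 HepaRG cells exposed in duplicate for 48 h in serum-free induction medium to eight half-log concentrations up to 100 uM in 0.5% DMSO. ABCB1 mRNA quantified by qRT-PCR, normalised to ACTB, GAPDH and POLR2A; fitted bidirectionally versus DMSO.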

[13] = read-out: growth arrest and DNA damage 45 (GADD45B), GADD45B (gene 4616); test: LTEA_HepaRG_GADD45B: Life Technologies and Expression Analysis (LTEA) Assay for growth arrest and DNA damage 45 (GADD45B) using HepaRG (AID 2283461)
In short: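 Human HepaRG monolayers receive chemicals for 48 h at eight half-log concentrations, highest 100 uM, in 0.5% DMSO. Expression is measured by TaqMan qRT-PCR and normalized to ACTB, GAPDH and POLR2A.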

[14] = read-out: ABC Transporter (ABCB11), ABCB11 (gene 8647); test: LTEA_HepaRG_ABCB11: Life Technologies and Expression Analysis (LTEA) Assay for ABC Transporter (ABCB11) using HepaRG (AID 2283463)
In short: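 Differentiated human HepaRG cells in serum-free induction medium, dosed in duplicate for 48 h. Eight-point half-log series from 100 uM in 0.5% DMSO; ABCB11 mRNA by qRT-PCR, normalized to ACTB, GAPDH, POLR2A, fitted bidirectionally versus DMSO.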

[15] = read-out: ABC Transporter (ABCC2), ABCC2 (gene 1244); test: LTEA_HepaRG_ABCC2: Life Technologies and Expression Analysis (LTEA) Assay for ABC Transporter (ABCC2) using HepaRG (AID 2283464)
In short: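 After plating and 48 h culture, HepaRG medium is replaced with serum-free induction medium and chemicals are added (8 concentrations, max 100 uM, 0.5% DMSO) for 48 h. Total RNA then undergoes qRT-PCR for ABCC2 with housekeeping normalization.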

[16] = read-out: Broad substrate specificity ATP-binding cassette transporter ABCG2 (Homo sapiens) (UniProt Q9UNQ0); test: LTEA_HepaRG_ABCG2: Life Technologies and Expression Analysis (LTEA) Assay for ABC Transporter (ABCG2) using HepaRG (AID 2283465)
In short: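 Differentiated HepaRG cells were exposed for 48 h in serum-free induction medium to 8 half-log concentrations, top 100 uM, in 0.5% DMSO. ABCG2 mRNA was measured by qRT-PCR, normalized to ACTB, GAPDH and POLR2A, with bidirectional fitting versus DMSO.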

[17] = read-out: ATP-citrate lyase (ACLY), ACLY (gene 47); test: LTEA_HepaRG_ACLY: Life Technologies and Expression Analysis (LTEA) Assay for ATP-citrate lyase (ACLY) using HepaRG (AID 2283466)
In short: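 Differentiated HepaRG cells exposed 48 h in serum-free induction medium to eight half-log concentrations up to 100 uM in 0.5% DMSO, duplicates. Transcript measured by Fluidigm TaqMan qRT-PCR, normalized to ACTB, GAPDH, POLR2A; bidirectional fit versus DMSO.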

[18] = read-out: Peroxisomal acyl-coenzyme A oxidase 1 (ACOX1) gene, ACOX1 (gene 51); test: LTEA_HepaRG_ACOX1: Life Technologies and Expression Analysis (LTEA) Assay for Peroxisomal acyl-coenzyme A oxidase 1 (ACOX1) gene using HepaRG (AID 2283467)
In short: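 HepaRG cells, plated 48 h then switched to serum-free induction medium, were exposed in duplicate for 48 h to 8-point half-log concentrations up to 100 uM in 0.5% DMSO. ACOX1 mRNA was measured by qRT-PCR, normalized to ACTB/GAPDH/POLR2A, and fitted bidirectionally versus DMSO.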

[19] = read-out: ABC Transporter (ABCC3), ABCC3 (gene 8714); test: LTEA_HepaRG_ABCC3: Life Technologies and Expression Analysis (LTEA) Assay for ABC Transporter (ABCC3) using HepaRG (AID 2283462)
In short: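 Transcriptional change of ABCC3 in HepaRG after 48 h treatment, determined by qRT-PCR normalized to endogenous controls. Concentrations spanned eight half-log steps to 100 uM in 0.5% DMSO.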

Measured: AC50

Broad substrate specificity ATP-binding cassette transporter ABCG2 (Homo sapiens), sequence (Q9UNQ0 whole entry, looked up): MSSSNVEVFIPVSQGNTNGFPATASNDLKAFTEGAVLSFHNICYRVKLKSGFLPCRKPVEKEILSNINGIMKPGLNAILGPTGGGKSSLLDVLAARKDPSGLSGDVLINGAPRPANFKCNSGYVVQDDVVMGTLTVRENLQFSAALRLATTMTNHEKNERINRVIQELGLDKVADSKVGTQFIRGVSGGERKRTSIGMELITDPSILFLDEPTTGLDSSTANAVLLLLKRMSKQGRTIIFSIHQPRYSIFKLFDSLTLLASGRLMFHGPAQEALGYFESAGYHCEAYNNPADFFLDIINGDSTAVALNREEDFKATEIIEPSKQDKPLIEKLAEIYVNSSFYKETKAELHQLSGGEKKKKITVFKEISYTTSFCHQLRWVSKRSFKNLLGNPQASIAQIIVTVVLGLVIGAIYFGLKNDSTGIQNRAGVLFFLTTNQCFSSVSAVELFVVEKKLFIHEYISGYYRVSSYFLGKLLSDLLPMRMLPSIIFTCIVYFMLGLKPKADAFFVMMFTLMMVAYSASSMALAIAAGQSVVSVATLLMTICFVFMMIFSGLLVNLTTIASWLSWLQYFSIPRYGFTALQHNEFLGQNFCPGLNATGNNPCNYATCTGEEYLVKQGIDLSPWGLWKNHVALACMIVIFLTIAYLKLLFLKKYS
Fatty acid synthase (Homo sapiens), sequence (P49327 whole entry, looked up): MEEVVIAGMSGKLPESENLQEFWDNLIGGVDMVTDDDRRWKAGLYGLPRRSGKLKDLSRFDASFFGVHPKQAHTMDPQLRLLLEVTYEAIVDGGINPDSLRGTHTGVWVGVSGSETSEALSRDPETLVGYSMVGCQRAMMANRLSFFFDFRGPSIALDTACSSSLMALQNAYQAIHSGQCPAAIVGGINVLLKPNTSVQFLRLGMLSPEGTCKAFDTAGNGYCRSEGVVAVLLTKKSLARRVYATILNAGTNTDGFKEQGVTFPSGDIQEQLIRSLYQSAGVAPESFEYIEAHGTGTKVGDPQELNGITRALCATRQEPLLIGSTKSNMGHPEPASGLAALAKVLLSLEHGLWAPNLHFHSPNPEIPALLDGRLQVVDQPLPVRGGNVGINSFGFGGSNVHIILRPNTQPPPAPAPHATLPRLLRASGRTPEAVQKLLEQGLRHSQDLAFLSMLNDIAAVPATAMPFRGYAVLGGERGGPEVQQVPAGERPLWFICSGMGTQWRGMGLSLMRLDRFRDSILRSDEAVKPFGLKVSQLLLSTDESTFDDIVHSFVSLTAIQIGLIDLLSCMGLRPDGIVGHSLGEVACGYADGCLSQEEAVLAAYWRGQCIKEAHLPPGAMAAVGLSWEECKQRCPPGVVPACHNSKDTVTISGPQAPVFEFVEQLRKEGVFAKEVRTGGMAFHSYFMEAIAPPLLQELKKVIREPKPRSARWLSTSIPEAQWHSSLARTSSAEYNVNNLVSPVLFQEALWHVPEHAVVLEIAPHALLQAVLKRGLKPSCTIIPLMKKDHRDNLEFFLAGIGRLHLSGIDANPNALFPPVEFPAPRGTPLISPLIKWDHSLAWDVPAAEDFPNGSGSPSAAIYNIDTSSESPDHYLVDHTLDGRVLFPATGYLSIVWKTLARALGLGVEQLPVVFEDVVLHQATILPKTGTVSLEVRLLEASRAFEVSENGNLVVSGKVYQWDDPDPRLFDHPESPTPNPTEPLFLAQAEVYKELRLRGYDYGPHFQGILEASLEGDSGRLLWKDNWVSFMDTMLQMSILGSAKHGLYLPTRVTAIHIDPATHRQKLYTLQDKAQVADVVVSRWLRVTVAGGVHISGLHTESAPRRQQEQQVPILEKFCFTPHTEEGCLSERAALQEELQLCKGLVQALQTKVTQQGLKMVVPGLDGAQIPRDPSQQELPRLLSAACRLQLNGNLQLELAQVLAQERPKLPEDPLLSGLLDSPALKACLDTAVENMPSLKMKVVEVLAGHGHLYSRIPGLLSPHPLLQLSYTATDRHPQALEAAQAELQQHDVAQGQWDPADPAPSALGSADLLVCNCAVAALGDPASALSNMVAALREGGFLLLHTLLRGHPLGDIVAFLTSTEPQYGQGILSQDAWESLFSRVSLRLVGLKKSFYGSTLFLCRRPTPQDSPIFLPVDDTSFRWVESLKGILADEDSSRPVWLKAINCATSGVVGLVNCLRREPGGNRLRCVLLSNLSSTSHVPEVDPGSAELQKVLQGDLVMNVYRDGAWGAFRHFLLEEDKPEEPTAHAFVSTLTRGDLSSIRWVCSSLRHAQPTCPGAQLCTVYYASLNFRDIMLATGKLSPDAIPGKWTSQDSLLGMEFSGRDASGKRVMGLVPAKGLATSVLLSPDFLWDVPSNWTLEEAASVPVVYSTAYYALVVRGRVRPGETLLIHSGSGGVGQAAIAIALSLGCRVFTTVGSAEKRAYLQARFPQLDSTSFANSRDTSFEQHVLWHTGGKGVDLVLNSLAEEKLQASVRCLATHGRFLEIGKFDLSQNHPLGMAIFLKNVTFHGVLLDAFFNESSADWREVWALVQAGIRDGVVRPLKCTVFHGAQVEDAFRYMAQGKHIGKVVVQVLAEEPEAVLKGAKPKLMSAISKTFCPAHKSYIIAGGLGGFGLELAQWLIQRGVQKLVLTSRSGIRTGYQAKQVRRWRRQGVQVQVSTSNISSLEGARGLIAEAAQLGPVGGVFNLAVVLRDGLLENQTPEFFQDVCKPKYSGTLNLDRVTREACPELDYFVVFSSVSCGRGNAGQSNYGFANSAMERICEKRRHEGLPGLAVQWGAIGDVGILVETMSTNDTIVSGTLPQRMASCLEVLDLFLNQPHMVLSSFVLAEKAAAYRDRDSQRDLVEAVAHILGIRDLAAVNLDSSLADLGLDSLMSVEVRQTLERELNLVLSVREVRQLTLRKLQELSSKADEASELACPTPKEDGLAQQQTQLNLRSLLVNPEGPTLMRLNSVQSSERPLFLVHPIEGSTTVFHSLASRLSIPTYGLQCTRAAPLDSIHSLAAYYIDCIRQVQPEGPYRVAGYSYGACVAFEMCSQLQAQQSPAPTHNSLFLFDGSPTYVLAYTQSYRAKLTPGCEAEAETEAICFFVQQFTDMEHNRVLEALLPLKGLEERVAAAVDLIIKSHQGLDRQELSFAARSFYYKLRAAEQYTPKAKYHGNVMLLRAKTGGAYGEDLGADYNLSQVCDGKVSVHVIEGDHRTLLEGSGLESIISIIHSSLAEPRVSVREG

c1ccc2cc3ccccc3cc2c1
active: [7] 10.5 µM | [14] 71.7 µM
inactive: [1] | [2] | [3] | [4] | [5] | [6] | [8] | [9] | [10] | [11] | [12] | [13] | [15] | [16] | [17] | [18]

COCc1nnc(-c2ccc[n+]([O-])c2)n1-c1c(Cl)c(Cl)cc2[nH]c(=O)c(=O)[nH]c12
active: [7] 50 µM
inactive: [1] | [2] | [3] | [4] | [5] | [6] | [8] | [9] | [10] | [11] | [12] | [13] | [14] | [15] | [16] | [17] | [18]

Cc1nc(-c2ccccn2)ncc1C(=O)Nn1cc(C)c2cc(F)ccc21
inactive: [1] | [3] | [4] | [8] | [9] | [10] | [11] | [13] | [16] | [17] | [18]
active: [2] 1.49 µM | [5] 50 µM | [6] 85.2 µM | [7] 18.6 µM | [12] 2.77 µM | [14] 50 µM | [15] 12.2 µM

OCCOCCOCCO
active: [7] 84.1 µM | [12] 0.115 µM
inactive: [1] | [2] | [3] | [4] | [5] | [6] | [8] | [9] | [10] | [13] | [19] | [14] | [15] | [16] | [17] | [18]
